We go through 36 compounds from PubChem BioAssay.

The assay deals with Plasmodium falciparum Sir2 (PF13_0152, Sir2A). Briefly: Plasmodium falciparum Sir2A binding compounds – biochemical, small-molecule microarray, 635 nm fluorescence, primary screen (AID 1098).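 Also: score merges spot fluorescence intensity with its signal-to-noise ratio.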 The settings on record: fluorescence 635 nm, higher = more signal.
For the compound `N#Cc1ccc(NN2C(C(O)c3ccc(Br)cc3)C=CC3C(=O)N(c4ccccc4)C(=O)C32)cc1` (stereo unspecified), the composite z-score turned out to be 1.17.
`CC1CC/C=C\[C@H]2OC34C=CCN(c5ccc(Cl)cc5)C(=O)[C@H]3N(C(C)CO)C(=O)[C@]4(C)C2C(=O)O1` (stereo partly specified) came in with a composite z-score of 0.365.
Under `CO[C@H]1O[C@H](CO)[C@@H](OC(=O)Nc2ccc(Br)cc2)[C@@H]2OC(=O)[C@@H](Cc3ccccc3)C/C=C/C[C@H](Cc3ccccc3)C(=O)O[C@@H]12` stands 0.939; under `CCOC(=O)C[C@H]1[C@H](OC(=O)c2cc3ccccc3oc2=O)[C@@H](NC(=O)c2ccccc2)c2cc(OCCCO)ccc2N1C(=O)c1ccccc1`, -0.06; under `O=C1OCCC=C[C@H]2OC34C=CCN(c5ccc6ccccc6c5)C(=O)[C@H]3N(CCCO)C(=O)[C@@H]4C12` (stereo partly specified), 0.933.
In the case of `O=C1C2C=CC(C(O)C3CC=CCC3)N(Nc3ccccc3)C2C(=O)N1c1ccccc1` (stereo unspecified), the composite z-score was determined as 1.33.
Compound `Cc1ccc(S[C@]2(C(=O)NC(C)C)CC(=O)N(Cc3cc(C(F)(F)F)cc(C(F)(F)F)c3)[C@@H]2c2ccc(CO)cc2)cc1` had a composite z-score of 1.45.
For `CCOC(=O)C[C@H]1[C@H](OC(=O)c2ccccc2-c2ccccc2)[C@@H](NC(=O)c2ccc3ccccc3n2)c2cc(OCCCO)ccc2N1C(=O)Cc1ccc(OC)cc1`, the composite z-score was -0.235.
Under `CC(C)c1ccc(NN2C(C(O)c3ccc(C#N)cc3)C=CC3C(=O)N(c4ccccc4)C(=O)C32)cc1` (stereo unspecified) stands 1.28; under `CCC#CCN(Cc1ccccc1Br)[C@H](/C=C/C1CC1)[C@@H](O)Cc1ccccc1`, -0.306; under `C=C[C@@H](OC)[C@H](OC(=O)Nc1ccc(OC)cc1)c1ccc(O)c(F)c1`, 1.52.
`C=CCC(OC(C)=O)[C@@H]1[C@@H](N(Cc2ccc(-c3cccc(C(F)(F)F)c3)o2)C(=O)c2ccc(-c3ccccc3)cc2)c2cc(OCCCO)ccc2N1C(=O)Cc1ccc2ccccc2c1` (stereo partly specified) registered a composite z-score of -0.417.
Turning to `CCOC(=O)C1=C[C@@H](c2ccccc2)N(S(=O)(=O)c2ccc(C)cc2)[C@H]1c1ccc(OC)cc1`, the composite z-score came out at 0.979.
The compound `CS(=O)(=O)CCOC(=O)C1=CC(CCCO)=CC(c2ccc(CN3CCCC3)cc2)N(Cc2sc3ccccc3c2Cl)C=C1C(=O)OCCS(C)(=O)=O` (stereo unspecified) displayed a composite z-score of 1.37.
Under `CCOC(=O)C[C@H]1[C@H](OC(=O)Cc2ccc3c(c2)OCO3)[C@@H](NC(=O)c2ccc3ccccc3n2)c2cc(OCCCO)ccc2N1C(=O)c1ccc2ccccc2n1` stands 0.138.
Under `C=CCC(OC(C)=O)[C@@H]1[C@@H](N(Cc2ccc(-c3ccccc3)cc2)C(=O)c2ccc(-c3ccccc3)cc2)c2cc(OCCCO)ccc2N1C(=O)c1ccc2ccccc2c1` (stereo partly specified) stands -0.519.
In the case of `Cc1ccc(NN2C(C(O)c3c(F)cccc3Cl)C=CC3C(=O)N(C4CCCCC4)C(=O)C32)cc1` (stereo unspecified), the composite z-score is 0.338.
Under `CN(C)C(=O)[C@]1(Cc2ccccc2CN=[N+]=[N-])N=C(c2ccc(OCCCO)cc2)O[C@@H]1c1ccccc1` stands 1.19.
Under `Cc1ccc(S[C@]2(C(=O)O)CC(=O)N(C3CCCCC3)[C@@H]2c2ccc(CO)cc2I)cc1` stands 1.48; under `CCOC(=O)C[C@H]1[C@H](OC(=O)c2cc3ccccc3oc2=O)[C@@H](NC(=O)CC(C)C)c2cc(OCCCO)ccc2N1C(=O)c1ccc2ccccc2n1`, 0.342.
Under `CCOC(=O)C[C@H]1[C@H](OC(=O)c2ccc(-c3ccccc3)cc2)[C@@H](NC(=O)CC(C)C)c2cc(OCCCO)ccc2N1C(=O)c1ccc2ccccc2n1` stands 0.988.
`CCOC(=O)C[C@H]1[C@H](OC(=O)c2ccc(C(=O)c3ccccc3)cc2)[C@@H](NC(=O)c2ccc3ccccc3n2)c2cc(OCCCO)ccc2N1C(=O)Cc1ccc(OC)cc1`: the composite z-score is -0.318.
Under `COc1ccc([Si](C)(C)[C@@H]2[C@@H](CC(=O)N(CCO)Cc3ccccc3)O[C@]3(C(=O)N(Cc4cccc(N5CCCCC5=O)c4)c4ccccc43)[C@H]2C)cc1` stands 1.16; under `COC(=O)[C@]1(CCS(=O)(=O)c2ccccc2)N=C(c2ccc(OCCCO)cc2)O[C@@H]1c1ccccc1N=[N+]=[N-]`, 1.62; under `COC(=O)[C@@]1(Cc2ccccc2)[C@H]2c3cc(C(=O)N4CCCC4)n(CCc4ccccn4)c3C[C@H]2CN1C(=O)c1ccccc1`, 1.04.
Under `CCCN1C(=O)[C@@]2(Cc3ccccc31)N=C(c1ccc(OCCCO)cc1)O[C@H]2c1ccccc1` stands 1.48; under `COC(=O)[C@@]1(Cc2ccc(F)cc2)[C@H]2c3cc(C(=O)N(C)C)n(Cc4ccc(OC(F)(F)F)cc4)c3C[C@H]2CN1C(=O)c1ccccc1`, 0.19.
Under `CC(=O)N1CC2(CC2)CC1c1ccccc1` (stereo unspecified) stands -0.295; under `CC(C)[Si](C#CCCCC#N)(O[C@H](c1ccccc1)c1cn(Cc2ccccc2)nn1)C(C)C`, 0.562; under `COCCOC(=O)N1C(=O)[C@@]2(c3cc(C#CC4(O)CCCCCC4)ccc31)[C@H](c1ccc(O)cc1)N1[C@H](c3ccccc3)[C@H](c3ccccc3)OC(=O)[C@H]1[C@@H]2C(=O)N1CCN(c2ncccn2)CC1`, 0.952.
For the compound `CC1=C2[C@@H](CCc3ccccc3)OB(O)C[C@@H]2[C@@H]2C(=O)N(Cc3ccccc3)C(=O)[C@@H]2C1`, the composite z-score amounted to 0.294.
As for `CCOC(=O)C[C@H]1[C@H](OC(=O)Cc2ccc3c(c2)OCO3)[C@@H](NC(=O)C2CCCCC2)c2cc(OCCCO)ccc2N1C(=O)c1ccccc1`, the composite z-score was determined as 0.0882.
`COCCCNC(=O)[C@@]1(CCC(=O)OC(C)(C)C)N=C(c2ccc(OCCCO)cc2)O[C@H]1c1ccccc1N=[N+]=[N-]` came in with a composite z-score of 1.46.
Take `[N-]=[N+]=Nc1ccccc1C[C@]1(C(=O)NCC(O)CO)COC(c2ccc(OCCCO)cc2)=N1` (stereo partly specified): the composite z-score amounted to 0.989.
Under `CCCC[C@@H](O)C1=C(COC)C[C@H]2C(=O)N(C)C(=O)[C@H]2[C@H]1CO` stands 0.0237.
For the compound `CCCCCCc1nc(Cc2cc(OC)c(OC)c(OC)c2)cc2c1[Si](C(C)C)(C(C)C)OC2`, the composite z-score turned out to be 0.209.
